Assay outcomes from PubChem BioAssay.
FBPA coupling cs = coupling enzyme interference in Giardia aldolase counter-screen | coupling enzyme system counterscreen, AmpLite Red fluorescence | activity change, negative = inhibition, % at 58.2 µM, hits read low | 290,000 tested, 0.67% active; in the data active = activity change below about -30%
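Coupling enzymes only (glyceraldehyde-3-phosphate) + compound, at 57.5 uM final, 10 min RT; add substrate/coupling/AmpLite Red mix, 20 min RT; fluorescence ex 525/em 598 nm. Actives flag coupling-system interference.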
HTT cytoprotect = protects HTT-Q103 PC12 cells, measured by ATP | Potency, µM (series often up to 56.4 µM), usual class: activators | AID 1471 | 230,000 tested, 0.14% active | PC12 HTT-Q103 induced, cytoprotection, ATP luminescence, 40 h; also: nearly all actives have a fitted effect of over 45% in size
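ATP quantification (ATPlite) reports survival of PC12 cells in which tebufenozide, 100 nM final, switches on Htt exon 1 with 103 glutamines linked to GFP; compounds are titrated.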
KDM4E inh = JMJD2E (human) inhibition. AID 2147. Potency, µM (titrated, usually from 57.1 µM), most hits filed as inhibitors. JMJD2E catalytic domain, FDH-coupled NADH fluorescence (FDH is formaldehyde dehydrogenase). 230,000 tested, 1.6% active; active = well fitted inhibition curve with a large enough effect, not every such curve was filed as active; inconclusive = small, poorly fitted or top-dose-only effect, or another doubt; inactive = no such curve, though single readings can be large or run the other way; also: nearly all actives have a fitted effect of over 50% in size
RGS12 GoLoco inh = inhibitors of human Gai1-RGS12 GoLoco interaction (red fluorophore); P63096; Gai1:RGS12 GoLoco peptide FP, rhodamine, 10 min; Potency, µM (top dose mostly 61.6 µM), usual class: inhibitors; 230,000 tested, 0.44% active; AID 880; active = well fitted inhibition curve with a large enough effect, not every such curve was filed as active; inactive = no such curve, though single readings can be large or run the other way; also: nearly all actives have a fitted effect of over 30% in size
VDR inhibitor = blocks the human vitamin D receptor | P11473 | VDR-SRC2-3 peptide fluorescence polarization, 2 h | Potency, µM, hits mostly inhibitors | 400,000 tested, 0.93% active
Target sequence (P11473 whole entry, looked up): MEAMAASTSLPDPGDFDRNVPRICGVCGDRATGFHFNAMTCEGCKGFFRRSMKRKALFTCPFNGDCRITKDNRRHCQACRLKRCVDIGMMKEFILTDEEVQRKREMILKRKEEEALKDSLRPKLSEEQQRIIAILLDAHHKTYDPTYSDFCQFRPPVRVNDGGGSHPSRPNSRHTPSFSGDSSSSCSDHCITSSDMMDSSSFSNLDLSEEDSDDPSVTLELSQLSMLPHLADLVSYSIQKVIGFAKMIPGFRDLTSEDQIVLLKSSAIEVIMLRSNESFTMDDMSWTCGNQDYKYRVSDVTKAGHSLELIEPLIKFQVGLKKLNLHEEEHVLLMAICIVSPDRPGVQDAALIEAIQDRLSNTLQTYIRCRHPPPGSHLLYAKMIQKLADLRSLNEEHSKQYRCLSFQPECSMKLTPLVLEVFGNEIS
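Reagent solutions, kept cold and dark, are dispensed first; compounds are then pinned in at 23 nl, plates briefly spun, and incubated 2 h at ambient temperature. Inhibition of VDR–SRC2-3 peptide binding is read by fluorescence polarization.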
HttQ103 aggreg = inhibitors of mutant huntingtin aggregate formation in PC12 cells; PC12 HttQ103-GFP aggregates, Acumen cytometry, 40 h; 220,000 tested, 1.1% active; AID 1688; Potency, µM (top dose mostly 46.1 µM), hits mostly inhibitors; also: nearly all actives have a fitted effect of over 60% in size
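Multiplexed with ATP-based cell death, this channel scores GFP aggregates in PC12 cells expressing inducible HTTex1-Q103-GFP. Induction used 100 nM tebufenozide; compounds were tested in concentration series.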
A number is an active result; - = inactive; ? = inconclusive; . = no result given; ! = not active in a repeat; [ ] = another dose, or the depositor's remark. A selection: hits, their analogues and other compounds. The true share with any hit is near 2.3%. Unless noted, calls follow the shape of the dose curve; as a rule, active = well fitted curve in the direction sought with a large enough effect; inconclusive = small, poorly fitted or top-dose-only effect, or another doubt; inactive = no such curve, though single readings can be large; an effect the other way counts as inactive or inconclusive.

SMILES | FBPA coupling cs | HTT cytoprotect | KDM4E inh | RGS12 GoLoco inh | VDR inhibitor | HttQ103 aggreg
Cc1c(N(C)S(=O)(=O)c2cccc(C(=O)NC(C)C)c2)c(=O)n(-c2ccccc2)n1C | - | . | . | . | 79.4µM | .
Cc1ccc(S(=O)(=O)Nc2cccc3cccnc23)cc1 | - | - | - | - | - | 13µM
COc1cccc(/C=N/NC(=O)C(C)n2nc(C)c([N+](=O)[O-])c2C)c1O (centres undefined) | - | -[10 µM] | 14µM | - | - | 16µM
COC(=O)c1nc2ccc(N3CCOCC3)cc2c(C)c1C(=O)OC | -51 | - | - | - | - | -
COc1ccccc1NS(=O)(=O)c1ccc(Br)s1 | - | - | - | - | - | -
Cc1cccc(OCC(=O)NCC(=O)N/N=C/c2ccccc2)c1 | - | . | . | . | - | .
Cc1nc(SCC(=O)O)c2oc3ccccc3c2n1 | - | - | - | - | - | -
Oc1c(Br)cc(Br)c2cccnc12 | - | - | 20µM | - | ? | ?
COc1cccc(/C=N/NC(=O)CSc2ccccc2C)c1O | - | . | 28µM | - | - | -
CCC(CO)Oc1cc(NCc2ccc(O)cc2)c2ncn(C(C)C)c2c1 (centres undefined) | . | . | . | . | - | .
COC(=O)[C@]1(C)N[C@H](CN(C)C(=O)Nc2ccccc2)[C@@H]2C(=O)N(Cc3ccccc3)C(=O)[C@@H]21 | . | . | . | . | - | .
O=C(Nc1ccc(Br)cc1)c1cccc(S(=O)(=O)Nc2ccc(Br)cc2)c1 | - | . | . | . | - | .
Cc1ccc(S(=O)(=O)/N=C2\C=C(Nc3ccc(O)cc3)C(=O)c3ccccc32)cc1 | . | . | . | . | - | .
COc1ccc(-n2c(=O)c(-c3ccc(Cl)cc3)nc3cnc(N4CCOCC4)nc32)cc1 | - | - | . | - | 39.8µM | .
Cc1cc(/C=N/NC(=O)C(O)(c2ccccc2)c2ccccc2)c(C)n1-c1cccc(C(=O)O)c1 | - | -[10 µM] | ? | - | - | -[9.22 µM]
O=C(NNC(=S)Nc1cccc(C(F)(F)F)c1)c1ccc(Cl)cc1Cl | - | -[10 µM] | - | - | ? | 11µM
Cc1onc(-c2ccccc2Cl)c1C(=O)Nc1nnc(-c2ccc(Cl)cc2Cl)s1 | - | -[10 µM] | ? | - | - | 35µM
CCOC(=O)N1CC=C2C(C#N)=C(N)C(C#N)(C#N)[C@H](c3cccs3)C2C1 (some centres undefined) | - | -[10 µM] | - | - | - | -
Cc1ccc(-n2c(C)cc(/C=C3\NC(=O)NC3=O)c2C)c(C)c1 | - | . | 25µM | - | ? | -
Cc1cc(/C=N/NC(N)=S)c(C)n1-c1ccc(Br)cc1 | - | - | ? | - | ? | -
COc1ccc(N=Cc2cc(Cc3ccccc3Cl)cc([N+](=O)[O-])c2O)cc1OC | - | 35µM | ? | - | - | 22µM
COc1ccc(Nc2cc(C)c3c(O)cccc3n2)cc1 | -30 | -[10 µM] | - | - | ? | -[9.22 µM]
O=C(c1ccccc1)c1coc2c1C(=O)c1ccccc1C2=O | - | . | - | - | - | ?
Nc1cccn2c(-c3ccc(Cl)c(Cl)c3)cnc12 | - | -[10 µM] | 20µM | - | - | -
Cc1ccc(S(=O)(=O)N(C)c2ccc(OC(=O)c3cc(=O)[nH]c4ccccc34)cc2)cc1 | . | . | . | . | - | .
SMILES | FBPA coupling cs | HTT cytoprotect | KDM4E inh | RGS12 GoLoco inh | VDR inhibitor | HttQ103 aggreg
O=S1(=O)NC(=NCCOCCO)c2ccccc21 | - | . | - | - | - | .
COc1ccc(N(C(=O)c2ccccc2)S(=O)(=O)c2cccs2)cc1 | - | -[1.9 µM] | - | - | 22µM | -[9.22 µM]
CCCCCC[C@@H]([C@@H](C)O)n1cnc2c(N)ncnc21 | - | - | 13µM! | - | - | .
Cc1ccc(C(=O)Nc2ccc3ncccc3c2)cc1 | - | . | . | . | - | .
O=C(Nc1cccc(CNCCc2c[nH]c3ccccc23)c1)c1ccccc1Cl | - | . | . | . | - | .
CCOC(=O)c1c(N)n(-c2ccc(CC)cc2)c2nc3ccccc3nc12 | . | . | . | . | - | .
COc1ccc(C(=O)Nc2nc(-c3ccc(Br)cc3)ns2)cc1 | . | . | . | . | - | .
CCC(=O)NC(c1cccs1)c1cc([N+](=O)[O-])c2cccnc2c1O (centres undefined) | - | -[10 µM] | ? | - | - | ?
